# Assay results published in PubChem BioAssay AID2551 (National Center for Advancing Translational Sciences (NCATS), 2010).
# Hit rate of the full screen: of about 310,000 compounds, about 17,000 (5.5%) were called active. Inconclusive results (about 11%) are left out. The call rests on the fitted dose curve; in most records, active means well fitted inhibition curve with a large enough effect; inconclusive means small, poorly fitted or top-dose-only effect, or effect the other way; inactive means no such curve, though single readings can be large or run the other way. This excerpt belongs to a sample that is enriched for actives.
# Molecular target: Nuclear receptor ROR-gamma (Mus musculus) (UniProt P51450)
# Assay: qHTS for inhibitors of ROR gamma transcriptional activity; further: nearly all actives have a fitted effect of over 60% in size
# Conditions: Drosophila S2 Gal4-RORgamma UAS-luciferase reporter, 20 h; series mostly up to 53.6 µM; activity change, negative = inhibition: at the top concentration
# Text: NIH Molecular Libraries Probe Production Network [MLPCN] NIH Chemical Genomics Center [NCGC] MLPCN Grant: R03 DA026211-01 Assay Provider: Dan Littman, New York University Assay Overview: The retinoic acid-related orphan receptor (ROR) gamma is a transcription factor that has a central role in the differentiation of Th17 cells, a subset of T helper cells that secrete the inflammatory cytokines IL-17, IL-17F, and IL-22. Th17 cells have been implicated in graft versus host disease, autoimmune disease and asthma. ROR gamma is induced in naive T helper cells in the presence of TGF-beta combined with IL-6, IL-21, or IL-23, and thereafter directs the expression of the Th17 lineage cytokines. To study the mechanism of action of ROR gamma, an insect cell-based assay was screened. This Drosophila Schneider cell line was stably transfected with two vectors: a gene expressing a fusion of the Gal4 DNA binding domain and ROR gamma transactivation domain under the control of the metallothionine promoter and a Photinus luciferase reporter regulated by the Gal4 binding site enhancer, UAS. […] Small molecule inhibitors of ROR gamma activity are detected by a decrease in luciferase reporter activity.
# Assay Protocol Summary: For screening, 600 cells in 4 uL/well were dispensed into white solid 1536-well plates (Grenier) using a solenoid-based dispenser. Following transfer of 23 nL compound or DMSO vehicle by a pin tool, the plates were incubated 1 hr at ambient temperature, and 1 uL/well copper sulfate (700 uM final concentration) was added. The plates were centrifuged 15 s at 1000 RPM and incubated 20 hr at ambient temperature. After addition of 1.5 uL Photinus luciferase detection reagent, the plates were incubated 10 min at ambient temperature and then read by an ViewLux (Perkin Elmer) to detect luminescence. Keywords: NIH Roadmap, MLPCN, MLI, MLSMR, qHTS, NCGC, qHTS, nuclear hormone receptor, retinoic acid-related orphan receptor, ROR gamma
# On the % scale 0 is the no-effect control and ±100 the full control effect; potency means the concentration at half of the fitted maximal effect.
# Chain of Nuclear receptor ROR-gamma (Mus musculus) (P51450 whole entry, looked up): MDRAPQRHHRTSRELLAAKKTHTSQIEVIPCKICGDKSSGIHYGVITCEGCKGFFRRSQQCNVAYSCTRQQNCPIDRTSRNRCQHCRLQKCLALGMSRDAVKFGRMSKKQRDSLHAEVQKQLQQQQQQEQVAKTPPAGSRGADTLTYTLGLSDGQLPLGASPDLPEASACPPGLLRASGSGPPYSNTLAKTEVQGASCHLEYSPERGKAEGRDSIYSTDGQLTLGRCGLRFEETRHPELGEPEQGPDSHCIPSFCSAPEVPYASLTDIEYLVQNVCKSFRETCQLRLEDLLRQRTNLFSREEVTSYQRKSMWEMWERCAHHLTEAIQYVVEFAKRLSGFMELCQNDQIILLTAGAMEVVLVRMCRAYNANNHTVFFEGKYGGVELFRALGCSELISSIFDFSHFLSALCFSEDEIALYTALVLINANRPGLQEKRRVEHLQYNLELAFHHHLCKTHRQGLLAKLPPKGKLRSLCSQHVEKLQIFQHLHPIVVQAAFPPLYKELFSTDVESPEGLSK
SMILES,"activity change, negative = inhibition",Potency
c1ccc(NCc2cccc3ccccc23)nc1,15.3% (inactive),
CC1=NN(C(=O)CCc2ccccc2O)C(O)(C(F)(F)F)C1 (configuration not stated),,8.91 µM (active)
Cc1cc(-n2nc(C)cc2C)n2nc(C)c(-c3ccccc3)c2n1,-12.8% (inactive),
O=C(Cc1c(Cl)cccc1Cl)NC1CC1,4.83% (inactive),
CCOCCCN(C)C1CCN(C(=O)c2oc3ccccc3c2NC(=O)COc2cccc(C)c2)CC1,-0.451% (inactive),
Cc1nc2ccccc2nc1N/N=C/c1ccc(O)cc1O,,11.2 µM (active)
CCOC(=O)c1cnc(Nc2nc3ccccc3o2)nc1CSC(=S)N1CCCCC1,,0.447 µM (active)
N/C(=N\OC(=O)Nc1ccc(Cl)c(Cl)c1)c1ncc(C(F)(F)F)cc1Cl,7.87% (inactive),
Oc1c(Br)cc(/C=N/NC(=S)NCC2CCCO2)cc1Br (configuration not stated),,0.1 µM (active)
Cc1ccc(S(=O)(=O)NC(=O)c2cccc(C)c2)cc1,0.442% (inactive),
COc1ccccc1CC(=O)NCCc1c[nH]c2ccccc12,10.5% (inactive),
Fc1cc(F)c2nc(N3CCOCC3)sc2c1,30.4% (inactive),
COc1ccc(Cl)cc1C(=O)NNC(=S)NC(=O)/C=C/c1ccco1,,3.98 µM (active)
CCCNC(=O)c1ccc(N2CCC3(CC2)CC(c2ccc(Cl)cc2)=NO3)c([N+](=O)[O-])c1,20.5% (inactive),
O=C(NC(=S)N1CCc2ccccc21)c1ccco1,,1.41 µM (active)
CCOc1ccc(C(C(=O)NCCOC)N(CCOC)C(=O)CCC(=O)Nc2ccccn2)cc1 (configuration not stated),-2.5% (inactive),
COc1ccccc1NC(=O)[C@H](COCc1ccccc1)NC(=O)OC(C)(C)C,-0.0777% (inactive),
Cc1nnc(SCC(=O)NNC(=O)c2ccc(Cl)cc2)n1CC1CCCO1 (configuration not stated),15% (inactive),
Cc1c(C(=O)N2CCCC2)c(S(=O)(=O)NCC(C)c2ccccc2)c(C)n1C (configuration not stated),4.91% (inactive),
CC(=O)Nc1cccc(NC(=O)c2ccc3c(c2)CCN3S(C)(=O)=O)c1,-13.8% (inactive),
COc1ccc(Cn2c(O)c(/C=C3/C=CC=N3)c(=O)[nH]c2=O)cc1,-1.9% (inactive),
CN(c1ccc2nc3ccccc3c(=O)n2n1)C1CCCCC1,,0.398 µM (active)

SMILES,"activity change, negative = inhibition",Potency
COc1ccc2oc(C(=O)NCC(Cc3ccccc3)N(C)C)c(C)c2c1 (configuration not stated),-17.4% (inactive),
Cc1ccc(S(=O)(=O)N/N=C(\c2ccccc2)C2CC2)cc1,-14.4% (inactive),
COc1cc(C(=O)N/C(=C\c2cn(C)c3ccccc23)C(=O)N2CCOCC2)cc(OC)c1OC,-8.8% (inactive),
CCOC(=O)CCCN1CC(O)=C(c2nc3ccccc3s2)C1=N,20.7% (inactive),
Cc1cccc(NC(=O)C2CCCN(C(=O)Nc3ccc(F)cc3)C2)c1C (configuration not stated),1.81% (inactive),
COc1ccc(CCNC(=O)Cc2ccc(C)cc2)cc1OC,-20.3% (inactive),
COC(=O)C1=C(C)OC(N)=C(C#N)C1c1cc(OC)ccc1OC (configuration not stated),-29.4% (inactive),
CC(=O)c1cccc(NC(=O)c2cc(C)nn2-c2ccccc2)c1,4.29% (inactive),
CS(=O)(=O)c1ccc2nc(NC(=O)c3ccc(N4CCCC4=O)cc3)sc2c1,33.9% (inactive),
S=c1[nH]nc(-c2ccc(Cl)cc2)n1CC1CCCO1 (configuration not stated),,11.2 µM (active)
CC1=C(C(N)=O)C(c2ccc(F)cc2)n2nc(CCCO)nc2N1 (configuration not stated),-6.31% (inactive),
COc1cc(CN2CCC(n3nccc3NC(=O)CCCc3ccccc3)CC2)ccc1O,24.6% (inactive),
O=C(CN1CCN(c2ccc(F)cc2)CC1)Nc1cccc(C(F)(F)F)c1,1.67% (inactive),
CCCOC(=O)Nc1sc2c(c1C(=O)OCC)CCC2,7.44% (inactive),
CCOC(=O)c1cc(S(=O)(=O)NCCc2ccc(OC)c(OC)c2)cn1C,1.39% (inactive),
Cc1ccc(-c2nc3ccccc3[nH]2)cc1NC(=O)c1sc2ccccc2c1Cl,-7.38% (inactive),
NC(=O)c1c(NC(=O)CSc2nc(N)cc(=O)[nH]2)sc2c1CCCC2,11.5% (inactive),
COc1ccc(N2C(=O)CC(Sc3n[nH]c(-c4ccc(C)cc4)n3)C2=O)cc1 (configuration not stated),,20 µM (active)
Nc1nonc1-n1nnc(C(=O)N/N=C/c2c[nH]c3ccccc23)c1-c1ccccc1,3.13% (inactive),
S=c1[nH]nc(/C=C/c2ccccc2)o1,,12.6 µM (active)
O=S(=O)(NCCc1ccc(Cl)cc1)c1cccs1,23.7% (inactive),
CCOC(=O)N1CCN(C(=O)C2CCN(c3ncnc4c3sc3cccc(F)c34)CC2)CC1,20.4% (inactive),

SMILES,"activity change, negative = inhibition",Potency
Clc1cccc(CN2COc3c(cc(Cl)c4cccnc34)C2)c1,,0.562 µM (active)
COc1ccc(-c2cc(C(=O)N3CCN(Cc4ccc5c(c4)OCO5)CC3)on2)cc1OC,0.905% (inactive),
COc1ccc(C(O)(C2CCCCC2)C(CN2CCCC2)c2ccccc2)cc1 (configuration not stated),-4.22% (inactive),
CCOc1ccc(CN2CCN(Cc3ccc4cc(F)ccc4n3)CC2CCO)cc1 (configuration not stated),-21.1% (inactive),
Cc1cccc(NC(=S)NC(=O)c2ccc(Br)o2)c1,,2.82 µM (active)
O=C(CCNC(=O)c1ccc([N+](=O)[O-])cc1)Nc1ccccc1N1CCOCC1,-19.6% (inactive),
COc1ccc(CNC(=O)c2ccc3oc(C(C)C)nc3c2)cc1,24.2% (inactive),
O=C(O)c1ccc(S(=O)(=O)N2CCC(Cc3ccccc3)CC2)cc1,-17.6% (inactive),
O=C(N/N=C/c1ccc([N+](=O)[O-])o1)c1cn(-c2ccccc2)nc1-c1ccc(F)cc1,-38.7% (inactive),
CCCOc1ccc(N/C=C/C(=O)C(C)(C)C)cc1,44.4% (inactive),
CCOC(=O)Cn1c(O)c(N=NC(=O)CNC(=O)Cc2ccccc2)c2ccccc21,-18.1% (inactive),
CCn1c(C)cc(=O)cc1-c1ccc(Cl)cc1,0.704% (inactive),
CN1CCN(Cc2nc3cc(NC(=O)COc4ccc([N+](=O)[O-])cc4)ccc3n2C)CC1,-7.74% (inactive),
COc1ccc(CNC(=O)CCN2C(=O)c3ccccc3C2=O)cc1,-10.3% (inactive),
Cc1c(C=O)c2ccccc2n1CCOc1ccccc1,77.1% (inactive),
COc1ccc(N(CC(=O)Nc2cc(OC)ccc2OC)S(=O)(=O)c2c(C)noc2C)cc1,-1.57% (inactive),
O=C(N/N=C/c1ccc2c(c1)OCO2)C(=O)N1CCCC1,-1.04% (inactive),
O=C(O)/C=C/c1cn(-c2ccccc2)nc1-c1cccs1,2.06% (inactive),
CCn1c(=O)cc(O)c2ccccc21,-5.33% (inactive),
COc1ccc(N(CC(=O)N2CCCCCC2)S(=O)(=O)c2ccccc2)cc1,2.49% (inactive),
COc1ccc(C(=O)O/N=C(\N)Cc2ccc(Cl)cc2Cl)cc1OC,,15.8 µM (active)
CNC(=O)c1ccc2nc(NC(C)=O)sc2c1,9.09% (inactive),

SMILES,"activity change, negative = inhibition",Potency
COc1ccc(N2C(=O)CC(SC(C)C)C2=O)cc1 (configuration not stated),4.5% (inactive),
CCn1ccnc1CNC(=O)CC1C(=O)NCCN1CCCc1ccccc1 (configuration not stated),-26.2% (inactive),
COc1ccc(NC(=O)c2sc3nc(C)nc(N4CCN(c5ccccn5)CC4)c3c2C)c(OC)c1,-30.6% (inactive),
O=C(Cc1cc(=O)[nH][nH]1)N/N=C/c1ccccc1[N+](=O)[O-],7.28% (inactive),
CCN1CCN(c2ccc(NC(=O)c3cnccn3)cc2)CC1,-33.7% (inactive),
Cc1ccc(/C=N/NC(=O)Cn2nc(C)c(Br)c2C)o1,-22.6% (inactive),
CN(Cc1ccccc1)S(=O)(=O)c1nnc(NC(=O)c2ccccc2F)s1,14.3% (inactive),
COc1ccccc1NC(=O)CSc1nc2sc3c(c2c(=O)n1-c1ccccc1)CCN(C)C3,20.1% (inactive),
COc1ccc(/C=N/NC(=O)c2ccc(Cl)cc2)cc1COC(C)=O,1.99% (inactive),
CC(C)(C)OC(=O)CNC(=O)c1[nH]cnc1C(=O)N[C@@H](Cc1ccccc1)C(=O)OCc1ccccc1,20% (inactive),
C=CCNC(=O)c1csc(-c2ccccc2)n1,12.6% (inactive),
CS(=O)(=O)c1sc(C(=O)NC(=S)Nc2ccc(OC(F)(F)F)cc2)c2c1C=CCC2,,7.08 µM (active)
Cc1ccc2[nH]c(C)c(CCNC(=O)NC3CCCCC3)c2c1,25.9% (inactive),
NC(=O)c1c(NC(=O)c2ccccc2)sc2c1CCCC2,-16.4% (inactive),
CC(CC(=O)N1CCN(S(=O)(=O)c2ccccc2)CC1)n1cncn1 (configuration not stated),3.92% (inactive),
O=C(NCCc1c[nH]c2ccccc12)c1cccc(Br)c1,-2.38% (inactive),
CCNC(=S)Nc1ccc(OC(F)(F)F)cc1,,8.91 µM (active)
O=C(CN1C(=O)COc2ccc(Cl)cc21)Nc1ccc(N2CCOCC2)cc1,-16.7% (inactive),
CS(=O)(=O)N(CC(=O)Nc1ccc(F)cc1)C1CCCCC1,-10.2% (inactive),
O=C(NCCCN1CCOCC1)c1cc(-c2cccc(O)c2)on1,-16.9% (inactive),
O=C(Nc1nncs1)c1ccccc1NS(=O)(=O)c1cccs1,24.2% (inactive),
Cc1cc(=O)oc2cc(OC(C)C(=O)NCCc3ccc(S(N)(=O)=O)cc3)ccc12 (configuration not stated),-1.79% (inactive),

SMILES,"activity change, negative = inhibition",Potency
CC(C)(C)c1ccc(/C=C/C(=O)NCCCn2ccnc2)cc1,9.01% (inactive),
CN(Cc1nc2ccccc2c(=O)[nH]1)Cc1cc(=O)oc2ccc3ccccc3c12,-40.8% (inactive),
O=C(NCCO)C(=O)NCC(c1ccc2c(c1)OCO2)N1CCN(c2ccc(F)cc2)CC1 (configuration not stated),1.74% (inactive),
Cc1cc(C)c([N+](=O)[O-])cc1-c1ccc(/C=N/NC(=O)c2nonc2N)o1,,11.2 µM (active)
COc1cc(/C=N/O)cc(Br)c1OCc1cccc(Cl)c1,,10 µM (active)
CCCCCNC(=O)C1c2ccccc2Oc2ccccc21,-9.9% (inactive),
O=C(Cn1cc(/C=N/NC(=O)c2cccc(C(F)(F)F)c2)c2ccccc21)Nc1ccc(F)cc1,,11.2 µM (active)
CCOc1cc2[nH]c(=S)n(CCCN3CCCC3=O)c(=O)c2cc1OCC,-1.37% (inactive),
CCOC(=O)c1c(NC(=O)CCl)sc(C(=O)N(CC)CC)c1C,,20 µM (active)
C/[N+]([O-])=C\c1ccc([N+](=O)[O-])o1,,11.2 µM (active)
N=c1oc2ccccc2cc1C(=O)NCc1ccccc1,3.1% (inactive),
CC(C)(C)Nc1c(N)c(=O)oc2ccccc12,13.4% (inactive),
COc1ccc(CN2CC(C(=O)NCCc3ccc(Cl)cc3)CC2=O)cc1 (configuration not stated),17.2% (inactive),
O=C(NCCNc1ccccc1[N+](=O)[O-])c1ccccc1F,20.5% (inactive),
CCOc1cc2[nH]c(=S)n(Cc3ccc(C(=O)NCCOC)cc3)c(=O)c2cc1OCC,-43.7% (inactive),
COc1ccc2c(C)c(CCC(=O)NC3CC3)c(=O)oc2c1C,7.24% (inactive),
Cc1ccc(N2CCN(c3ccc([N+](=O)[O-])cn3)CC2)c(C)c1,-2.68% (inactive),
O=C(CCSc1ccccc1)NCCSc1ccccn1,24.1% (inactive),
COCCCNC(=S)N(Cc1ccccc1)Cc1ccc(F)cc1,,15.8 µM (active)
